For 5 compounds, activation results are on record in PubChem BioAssay AID2435 (The Scripps Research Institute Molecular Screening Center, 2010).

Molecules are shown by their SMILES. About 1,000 (0.31%) of roughly 320,000 compounds were called active. The sample as a whole holds a higher share of actives than the screen did. Unmarked numbers belong to inactive results.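 How the source made its calls: active means activation above the mean of all tested compounds plus 3 SD, cutoff set per screening run (cut at about 20% in these data); inactive means the rest.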

For this assay, the target named is Oxytocin receptor (Homo sapiens) (UniProt P30559). In words: human OXTR agonists, primary screen, fluorescence, CHO-OTR cells, Fluo-8 calcium (AID 2435).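 Further: peak over basal fluorescence ratio from a 100 s FLIPR kinetic read.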 The conditions noted are these: Fluo-8 calcium fluorescence, at 3 µM, stronger effect = higher value.
Oxytocin receptor (Homo sapiens), sequence (P30559 whole entry, looked up): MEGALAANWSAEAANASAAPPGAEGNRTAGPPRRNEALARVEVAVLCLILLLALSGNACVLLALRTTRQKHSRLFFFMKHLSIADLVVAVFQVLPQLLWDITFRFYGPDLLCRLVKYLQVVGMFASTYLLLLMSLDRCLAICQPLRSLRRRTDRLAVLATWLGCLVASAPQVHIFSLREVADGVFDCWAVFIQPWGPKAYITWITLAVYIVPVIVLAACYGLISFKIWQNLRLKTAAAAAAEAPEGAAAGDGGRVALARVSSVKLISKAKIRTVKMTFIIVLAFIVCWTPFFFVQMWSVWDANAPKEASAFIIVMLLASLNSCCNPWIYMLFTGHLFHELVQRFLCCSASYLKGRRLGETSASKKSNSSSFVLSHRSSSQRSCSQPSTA
With `CC(Cc1ccccc1)NCCC(c1ccccc1)c1ccccc1` (stereo not given), the activation was 23.9% (active). For `O=C(Cc1ccc(Cl)cc1)NCCN1CCN(C(=O)Cc2ccc(Cl)cc2)CC1`, the activation was 1.31%.

For `O=C(c1cc2nc(-c3ccccc3)cc(-c3ccccc3)n2n1)N1CCC2(CC1)OCCO2`, the activation was -2.27%. Next, `CC(=O)NC(=O)NC(C)Cc1ccccc1` (stereo not given): -0.72%. Next, `CC(Cc1ccccc1)NC=O` (stereo not given): -0.34%.
